In the library only some 4.2% were active in any assay of this set; here they are far more common.
CCHFV vOTU inh: blocks the CCHF virus ovarian tumor domain protease | 370,000 tested, 0.55% active | AID 651958 | inhibition, % at 11.5 µM | CCHFV vOTU protease, Pep-AMC fluorescence; note: 0% = vehicle wells with enzyme and 100% = no enzyme wells
GDH-TPI inh: counter-screen for M. tuberculosis FBA inhibitors: GDH-TPI coupled enzymes; 360,000 tested, 1.2% active; AID 588335; inhibition, % at 4.8 µM; GDH-TPI coupled enzyme counterscreen, NADH absorbance;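 note: 0% = DMSO wells and 100% = wells lacking the enzyme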
FBA Mtb inh: inhibitors of M. tuberculosis fructose-bisphosphate aldolase. P9WQA3. purified M. tuberculosis FBA, fluorescence read-out. inhibition, % at 1 µM. 360,000 tested, 2.3% active; in the data active = inhibition above about 27%;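 note: 0% = vehicle and 100% = reference inhibitor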
RecA intein inh: inhibitors of M. tuberculosis RecA intein splicing; 290,000 tested, 0.75% active; P9WHJ3; cell-free RecA intein splicing, fluorescence; inhibition, % (test concentration not listed); AID 2221; in the data active = inhibition above about 30%;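 note: 0% = vehicle wells and 100% = reference inhibitor control wells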
* hit, by the source's call; i = inactive; nt = no result shown; + = active, no number. Cut-off read from the data, not from the text of the source, unless noted: active = inhibition above about 30%; inactive = the rest.

SMILES	CCHFV vOTU inh	GDH-TPI inh	FBA Mtb inh	RecA intein inh
O=c1oc2ccccc2c(N2CCCCC2)c1[N+](=O)[O-]	3.8	3.0	-2.1	2.3
Cc1ccc(C)c(N2CCN(C3C(=O)Nc4ccccc4-n4nnnc43)CC2)c1 (centres undefined)	21.6	nt	nt	nt
COc1ccc(/C=N/NC(=O)CN2CCSCC2)c(OC)c1	-4.2	15.5	0.9	-2.8
COc1cc(/C=N/NC(=O)/C(=C\c2ccc3c(c2)OCO3)NC(=O)c2ccccc2)ccc1O	11.2	46.5*	-4.2	-1.0
COCc1cc(C)c(C#N)c(=S)[nH]1	nt	5.8	2.9	-0.3
Cc1cc(NCc2ccco2)nc2cc(O)ccc12	-128.1	10.1	124.3*	-53.9
COC(=O)[C@]12C[C@H](CC(=O)NCc3ccc(C)o3)C(=O)N(CCc3ccc(OC)c(OC)c3)C1=C[C@H](COCc1ccccc1)O[C@@H]2C	-0.5	nt	nt	nt
CCOC(=O)c1cc(C)sc1NC(=O)CSC1=NCCS1	5.8	8.6	2.7	32.4*
CN(C)c1ccc(/C=N/NC(=O)c2ccn(C)n2)cc1	13.9	33.1*	-3.0	-2.2
CN(C)C(=O)c1ccc(NC(=O)COc2cccc3c2OC(C)(C)C3)cc1	1.7	-5.6	2.8	nt
CC1CCCC(NC(=O)COC(=O)/C=C/c2ccco2)C1C (centres undefined)	6.7	-2.5	-1.2	nt
CCn1c(/C=N/c2nc3ccccc3n2C)nc2ccccc21	13.8	7.5	0.5	-1.2
COc1cc2oc3ccccc3c(=O)c2cc1OC	nt	21.6	+	-1.8
COc1ccccc1NC(=O)/C(=C\c1cccnc1)NC(=O)c1ccc(C)cc1	5.5	6.5	-0.7	-2.4
NC(=O)N\N=C/C=C/C=C/c1ccc(F)cc1	14.6	52.9*	-5.1	2.5
COc1ccc(C2CC(c3ccccc3)=NN2c2ccc(C(N)=O)cc2)cc1 (centres undefined)	-185.0	15.4	+	-233.9
CCCCCC(=O)N1C[C@@H](n2cc(COC(=O)c3ccccc3)nn2)[C@H](O)C[C@@H]1c1ccc(Cl)cc1	27.4	-14.2	-2.9	nt
Cc1ccccc1-n1c(O)c(/C=N/c2nccs2)c(=O)[nH]c1=O	-1.9	-4.3	1.9	-2.9
COc1ccc(S[C@]2(C(=O)N3CCN(C(C)=O)CC3)CC(=O)N(C(=O)CCc3ccccc3)[C@@H]2c2ccc(OC)cc2)cc1	8.8	nt	nt	nt
C/C(=N\NS(=O)(=O)c1ccc(C)cc1)c1cccs1	0.5	16.3	-7.6	-2.1
Cn1c(=O)c2c(nc(N/N=C/c3cccnc3)n2Cc2ccccc2)n(C)c1=O	7.2	31.0*	0.8	-2.0
CC(=O)Cc1nsc(NC(=O)c2ccc(COc3ccccc3Cl)o2)n1	-9.0	4.0	-1.4	0.5
c1ccc2c(c1)ncc1cccn12	-215.8	16.7	+	0.1
CC1(NC(=O)Cn2cc(C(F)(F)F)ccc2=O)CCS(=O)(=O)C1 (centres undefined)	19.4	5.7	-1.4	nt
CC1Oc2ccccc2C=C1/C=N/Nc1ccc(C(=O)O)cc1 (centres undefined)	19.4	33.8*	2.6	-14.1
SMILES	CCHFV vOTU inh	GDH-TPI inh	FBA Mtb inh	RecA intein inh
Cn1c(/C(C#N)=C/c2ccc(-c3ccc(S(N)(=O)=O)cc3)o2)nc2ccccc21	25.0	40.0*	-5.0	nt
COc1cc(/C=C(\C#N)C(=O)NC2CCCCC2C)ccc1OS(=O)(=O)c1ccc(C)cc1 (centres undefined)	5.0	10.3	-0.5	55.5*
Cn1c(SCC(=O)c2ccc(O)cc2O)nnc1-c1ccccc1	7.0	34.2*	0.0	-4.6
CC(=O)c1cccc(NC(=O)C2=CC(c3cccs3)=NS(=O)(=O)N2C)c1	10.3	16.8	-0.8	-4.7
O=C1C2C3C=CC(C4CC34)C2C(=O)N1/N=C/c1ccc(-c2ccc(F)cc2[N+](=O)[O-])o1 (centres undefined)	5.8	32.4*	-4.7	-1.0
COc1cccc(/C=C/C(=O)OCC(=O)c2ccc(Br)cc2)c1	-5.8	-2.6	1.9	nt
CCCOc1ccc(C2C(C(=O)OC)=CN(CCOC)C=C2C(=O)OC)cc1	-169.5	-3.1	+	-115.4
CN(C(=O)/C=C/c1ccco1)c1ccccc1C(=O)O	-0.7	32.1*	4.9	-1.6
CCN(CC)S(=O)(=O)c1ccc(OC(C)C)c(NC(=O)c2c3c(nc4ccccc24)CCN(Cc2ccccc2)C3)c1	9.7	4.4	2.9	15.9
Cc1ccc(C(CC(=O)c2ccco2)SCCO)cc1 (centres undefined)	7.5	32.8*	0.8	2.2
Cc1ccccc1/C=C1\OC(=O)c2ccccc21	1.3	26.2	17.2	2.1
O=C(c1ccccc1)c1cnc(Nc2ccccc2Cl)s1	nt	30.8*	0.8	6.7
CC(Oc1ccc2c(c1)oc(=O)c1ccccc12)C(=O)NCC1CCC(C(=O)O)CC1 (centres undefined)	-81.2	14.7	129.3*	-1.1
CCC(C)C(NS(=O)(=O)c1ccc(C)cc1)C(=O)Oc1ccc2c3c(c(=O)oc2c1)CCC3 (centres undefined)	-18.2	4.0	36.8*	6.1
Cc1ccc(-n2nc(C)c3c2OC(N)=C(C#N)C3c2ccccc2F)cc1 (centres undefined)	12.9	1.9	-2.6	43.3*

From PubChem
